# Reference: PubChem BioAssay (EPA / NIEHS)
# Records with an inconclusive call do not appear. Calls of active or inactive are those of the source. The calls were made as follows: active = hit-call score of the fitted dose curve at least 0.9, where 1 is the maximum; inconclusive = response in the unintended direction; inactive = score below 0.9.
# Read-out: Cytochrome P450 2B6 (Homo sapiens) (UniProt P20813)
# Assay: CLD_CYP2B6_24hr: CellzDirect (CLD) Gene Expression Assay for xenobiotic metabolism (CYP2B6) at 24 hours (AID 2283686)
# Method: CLD_24hr is a cell-based, multiplexed-readout assay that uses hepatocyte, a human liver primary cell, with measurements taken at 24 hours after chemical dosing in a 96-well plate.CLD_CYP2B6_24hr is one of 16 assay component(s) measured or calculated from the CLD_24hr assay. It is designed to make measurements of mRNA induction, a form of inducible reporter, as detected with chemiluminescence signals by Quantitative Nuclease Protection Assay (qNPA) technology.Data from the assay component CLD_CYP2B6_24hr was analyzed at the endpoint, CLD_CYP2B6_24hr, in the positive analysis fitting direction relative to DMSO as the negative control and baseline of activity. Using a type of inducible reporter, gain-of-signal activity can be used to understand changes in the reporter gene as they relate to the gene CYP2B6. Furthermore, this assay endpoint can be referred to as a primary readout. To generalize the intended target to other relatable targets, this assay endpoint is annotated to the cyp intended target family, where subfamily is xenobiotic metabolism.
# Human hepatocyte cultures were treated daily for two consecutive days with fresh dosing solutions containing appropriate concentrations of the 320 ToxCast chemicals (chemical identities were blinded to CellzDirect and other ToxCast collaborators), vehicle control (0.2% DMSO), and positive control inducers as summarized in Table 1. Due to the large number of treatment groups and chemicals examined, the ToxCast chemicals were divided into two groups (spanning two independent cultures of hepatocytes from separate donor preparations (Hu778: ToxCast plates 1 and 2; Hu776: ToxCast plates 3 and 4). Each preparation of human hepatocyte cultures was treated with respective vehicle control, medium only control, set of six positive controls/reference chemicals for the five hepatic receptor pathways, and a subset of eight of the ToxCast chemicals (indoxacarb, pyrithiobac-sodium, norflurazon, cyhalofop-butyl, methomyl, thiram, acetochlor, and propiconazole). These replicate data, coupled with internal replicates designed within the blinded ToxCast chemical library, provided additional data to evaluate interindividual differences between hepatocyte preparations and their potential impact on chemical profiles.Cell morphology and integrity were evaluated using phase-contrast microscopy as an indicator of hepatocyte cell health (Tyson & Green, 1987). Cultures for each treatment group (i.e., media, vehicle [0.2% DMSO], positive control inducers [multiple concentrations], and the ToxCast chemicals [multiple concentrations]) were observed and cell morphology was assessed relative to vehicle control cultures at each harvest time point (0, 6, 24, or 48 h). […] Images were evaluated at the conclusion of the study to assess changes in cell integrity and account for the effects of chemical exposure on uncharacteristic changes in concentration-dependent gene expression profiles. The results from these determinations of apparent cytotoxicity were annotated (yes/no) alongside the corresponding qNPA data for reference.At the conclusion of each treatment period, hepatocyte cultures (96-well) were washed with 1 volume of HBSS, lysed by addition of 25 ul ArrayPlate lysis buffer (HTG, Tucson, AZ), and 70 ul/well of Denaturation Oil, denatured by incubation at 95C for 10 min, and frozen at approximately -70C until analysis by nuclease protection assay (qNPA) (Roberts et al., 2007). For qNPA analysis, cell lysates were thawed at 50C for approximately 30 min, qNPA probes were added, and samples were incubated at 95C for 10 min to begin the detection process by denaturing the target RNA, dissociating the duplexes and secondary structure hybridization. At the conclusion of the hybridization period, S1 nuclease reagent was added to each sample to digest all nonprotected nucleotides at 50C for 60-90 min. […]
Structure (SMILES),outcome,AC50
O=C(O)CCCOc1ccc(Cl)cc1Cl,inactive,
CCCN(CCC)c1c([N+](=O)[O-])cc(C(F)(F)F)cc1[N+](=O)[O-],,2.06 µM (active)
CNC(=O)/C=C(\C)OP(=O)(OC)OC,,0.000497 µM (active)
CCC(C)(NC(=O)c1cc(Cl)c(C)c(Cl)c1)C(=O)CCl (stereo not given),,3.97 µM (active)
COP(=S)(OC)Oc1ccc(SC)c(C)c1,,20 µM (active)
CCS(=O)(=O)c1cccnc1S(=O)(=O)NC(=O)Nc1nc(OC)cc(OC)n1,inactive,
CNC(=O)Oc1ccccc1OC(C)C,,1.6 µM (active)
CCC(C)(C)C(=O)OC1=C(c2ccc(Cl)cc2Cl)C(=O)OC12CCCCC2,inactive,
COc1cc(OC)nc(NC(=O)NS(=O)(=O)c2cc(NC=O)ccc2C(=O)N(C)C)n1,inactive,
CC(C)OC(=O)Nc1cccc(Cl)c1,,7.72 µM (active)
CC(C)N(C(=O)COc1nnc(C(F)(F)F)s1)c1ccc(F)cc1,,7.16 µM (active)
CCCN(CCOc1c(Cl)cc(Cl)cc1Cl)C(=O)n1ccnc1,,1.89 µM (active)
CC(C)(C)C(O)C(Oc1ccc(Cl)cc1)n1cncn1 (stereo not given),,2.51 µM (active)
Oc1ccc(Cl)cc1Cc1ccccc1,inactive,
C#CCN1C(=O)COc2cc(F)c(N3C(=O)C4=C(CCCC4)C3=O)cc21,,20 µM (active)
COc1nn(CSP(=S)(OC)OC)c(=O)s1,,1.97 µM (active)
CC(C)(C)C(O)/C(=C\c1ccc(Cl)cc1Cl)n1cncn1 (stereo not given),,0.621 µM (active)
C[C@H]1[C@H](c2ccc(Cl)cc2)SC(=O)N1C(=O)NC1CCCCC1,,2.58 µM (active)
O=[N+]([O-])/N=C1\NCCN1Cc1ccc(Cl)nc1,inactive,
CCC(C)Nc1c([N+](=O)[O-])cc(C(C)(C)C)cc1[N+](=O)[O-] (stereo not given),,3.63 µM (active)

Structure (SMILES),outcome,AC50
COC(=O)c1ccccc1S(=O)(=O)NC(=O)Nc1nc(C)nc(OC)n1,inactive,
O=S(=O)(O)C(F)(F)C(F)(F)C(F)(F)C(F)(F)C(F)(F)C(F)(F)C(F)(F)C(F)(F)F,inactive,
Oc1cc(Cl)ccc1Oc1ccc(Cl)cc1Cl,inactive,
COP(=S)(OC)Oc1ccc([N+](=O)[O-])cc1,,5.28 µM (active)
CCc1ccc(C(=O)NN(C(=O)c2cc(C)cc(C)c2)C(C)(C)C)cc1,,2.19 µM (active)
CCOCN(C(=O)CCl)c1c(C)cccc1CC,,2.05 µM (active)
COP(=O)(OC)OC=C(Cl)Cl,inactive,
Cc1[nH]c(=O)n(C(C)(C)C)c(=O)c1Cl,inactive,
OCCOc1ccccc1,inactive,
ClC1C(Cl)C(Cl)C(Cl)C(Cl)C1Cl (stereo not given),,1.39 µM (active)
COC(=O)c1ccccc1CS(=O)(=O)NC(=O)Nc1nc(OC)cc(OC)n1,inactive,
O=S1OCC2C(CO1)C1(Cl)C(Cl)=C(Cl)C2(Cl)C1(Cl)Cl (stereo not given),,2.56 µM (active)
O=[N+]([O-])c1c(Cl)c(Cl)c(Cl)c(Cl)c1Cl,,4.02 µM (active)
CC[C@H](C)[C@H]1O[C@]2(C=C[C@@H]1C)C[C@@H]1C[C@@H](C/C=C(\C)[C@@H](O[C@H]3C[C@H](OC)[C@@H](O[C@H]4C[C@H](OC)[C@@H](O)[C@H](C)O4)[C@H](C)O3)[C@@H](C)/C=C/C=C3\CO[C@@H]4[C@H](O)C(C)=C[C@@H](C(=O)O1)[C@]34O)O2 (tested in a mixture with another compound),,3.97 µM (active)
N#Cc1c(Cl)c(Cl)c(Cl)c(C#N)c1Cl,inactive,
CCOC1Oc2ccc(OS(C)(=O)=O)cc2C1(C)C (stereo not given),,3.12 µM (active)
COC(=O)c1ccccc1S(=O)(=O)NC(=O)N(C)c1nc(C)nc(OC)n1,inactive,
O=C(O)C(F)(F)C(F)(F)C(F)(F)C(F)(F)C(F)(F)C(F)(F)C(F)(F)F,inactive,
O=C(NC(=O)c1c(F)cccc1F)Nc1ccc(OC(F)(F)C(F)OC(F)(F)F)c(Cl)c1 (stereo not given),inactive,
O=C(O)COc1ccc(Cl)cc1Cl,inactive,
